Yp Topo-I inh = Yersinia pestis topoisomerase I inhibitors, primary screen, biochemical, cleavage product accumulation, plate reader, single point | Y. pestis Topo-I cleavage product accumulation | DNA topoisomerase I (Yersinia pestis CO92) | activity, % at 10 µM | actives 0.064% (n = 360,000) | AID 504884, 2011; in the data active = activity above about 50%, passing the limit was not always enough; inconclusive = no clear call, values can overlap the other calls
FadD28 binding = inhibitors of FadD28 bisubstrate probe binding, primary screen, biochemical, fluorescence polarization, single point. inhibition, % at 12.5 µM. AID 588549, 2011. actives 0.22% (n = 360,000). Mycobacterium tuberculosis FadD28 fatty-acid-AMP ligase; in the data active = inhibition above about 8.5%, passing the limit was not always enough; inconclusive = no clear call, values can overlap the other calls
BioA inh-1 = M. tuberculosis BioA enzyme inhibitors, primary screen, biochemical, plate reader, single point, HTS. inhibition, % at 9.99 µM. actives 0.096% (n = 360,000). AID 602481, 2012. 7,8-diaminopelargonic acid synthase BioA (Mycobacterium tuberculosis). purified M. tuberculosis BioA enzyme; in the data active = inhibition above about 40%; inconclusive = no clear call, values can overlap the other calls
TcdB inh = TcdB glycohydrolase inhibitors, primary screen, biochemical, single point, plate reader; TcdB glycohydrolase enzymatic assay; inhibition, % at 9.99 µM; actives 0.24% (n = 350,000); AID 652162, 2013; in the data active = inhibition above about 10%
BioA inh-2 = Mtb BioA enzyme inhibitors, dose response, biochemical, plate reader, cherry-pick samples, set 03. shares compounds with BioA inh-1. purified BioA enzyme. max activity, %. 310 tested, under 10 active. AID 651679, 2012;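 note: top concentration of the dilution series was 10 µM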
HepG2 tox 2 = cytotoxicity in HepG2 cells, dose response, cytotoxicity control, cell-based, plate reader, cherry-pick, two tests; shares compounds with BioA inh-1; max activity, %; 310 tested, under 10 active
NIH3T3 tox 5 = cytotoxicity in NIH3T3 fibroblasts, dose response, cytotoxicity control, cell-based, plate reader, cherry-pick, two tests; activity change, negative = cytotoxicity, % at 26 µM; shares compounds with BioA inh-1; 310 tested, under 10 active
* = called active by the depositor; i = inactive; ? = inconclusive; . = not tested or not shown; [ ] = dose if it differs, or a comment. Shown are actives, neighbours in structure and some others; about 0.47% of the full set was active somewhere. Unless noted, the rule behind the calls is not given here.

SMILES	Yp Topo-I inh	FadD28 binding	BioA inh-1	TcdB inh	BioA inh-2	HepG2 tox 2	NIH3T3 tox 5
CC1(C(=O)NCc2ccc(F)c(F)c2)Cc2c(-c3cccc(C(N)=O)c3)ccnc2O1 (configuration not stated)	10.0	-3.6	61.7*	0.7	20.2	13.8	-1.3
Cc1cnc(C(=O)NC2CC(C)(C)Cc3c2cnn3-c2cccc(F)c2)cn1 (configuration not stated)	24.2	0.5	63.0*	1.0	-3.7	20.1	3.0
CN(C(=O)CSc1nc2ccccc2c(=O)n1-c1ccccc1Cl)C1CCS(=O)(=O)C1 (configuration not stated)	15.2	-1.8	49.6*	2.3	9.5	-8.3	0.7
C=CCN1C(=O)[C@@]2(O[C@@H](CCn3cc(CCO)nn3)[C@H]([Si](C)(C)c3ccc(OC)cc3)[C@H]2C)c2cc(NC(=O)c3ccc(OC)cc3)ccc21	.	.	2.5	0.8	.	.	.
CCNC(=O)C[C@H]1CC[C@@H]2[C@@H](COc3ccc(NC(=O)Nc4cccc(F)c4)cc3C(=O)N2C)O1	.	.	41.7*	-0.3	5.9	i	-4.4
O=C(Nc1ccc(F)c(Cl)c1)C1CCCN(c2cnccn2)C1 (configuration not stated)	6.1	-2.5	41.0*	-5.6	-3.8	-8.2	-8.8
CC(=O)Nc1ccc2nc(-c3cccnc3)[nH]c2c1	0.9	1.2	55.9*	.	-5.5	6.9	2.6
COc1ccc(CCN(C)c2ccc(C(N)=O)cc2[N+](=O)[O-])cc1OC	-11.4	0.4	49.0*	1.0	-8.0	-12.1	-9.2
CC(=O)N(C)C[C@H]1Oc2ncc(-c3ccc(C)cc3)cc2C(=O)N([C@H](C)CO)C[C@@H]1C	.	.	-0.5	0.1	.	.	.
Cc1ccc(-n2ncc3c2CC(C)(C)CC3NC(=O)CCc2cccnc2)cc1 (configuration not stated)	10.6	-1.3	44.7*	1.7	-7.5	-11.9	7.4
Cc1cc(C)n2nc(CC(=O)NNC(=O)COc3cccc(C)c3C)nc2n1	-2.5	-3.0	-2.1	2.6	.	.	.
CCc1cccc(NC(=O)C2CCCN(c3cnccn3)C2)c1 (configuration not stated)	6.0	-3.6	0.7	2.3	.	.	.
O=C(Nc1cccnc1)c1cc2nc(C3CC3)cc(C(F)(F)F)n2n1	-0.8	-1.3	89.6*	.	-3.0	18.9	-0.2
CN1Cc2c(N)cccc2C(c2ccccc2)C1 (configuration not stated)	6.5	-4.8	-2.5	1.0	.	.	.
O=C(NCC1CCCO1)c1nn2c(C(F)(F)F)cc(-c3cccs3)nc2c1Cl (configuration not stated)	1.0	-0.7	-0.7	-1.1	.	.	.
CCOC(=O)c1ccc(N2C(=O)c3n[nH]c(C)c3C2c2ccc(OC)c(OC)c2)cc1 (configuration not stated)	13.1	-5.3	100.8*	.	-8.3	-12.4	0.6
COc1ccc(NC(=O)N(C)C[C@@H]2Oc3ncc(C#CC(C)C)cc3C(=O)N([C@@H](C)CO)C[C@@H]2C)cc1	.	.	-0.3	-0.7	.	.	.
CCOC(=O)C(NC(=O)Nc1ccc(C(N)=O)cc1)(c1ccccc1)C(F)(F)F (configuration not stated)	-4.9	-3.0	1.6	.	.	.	.
O=C(O)c1cccc(CSc2nnc(-c3ccc(Cl)cc3)o2)c1	9.5	-2.2	-0.6	-0.4	.	.	.
COc1cccc2sc(Nc3nc4ccc(NC(C)=O)cc4s3)nc12	4.4	-2.0	.	0.6	.	.	.
CC(=O)c1ccc(N2CCN(C(=O)c3ccc4c(c3)OCO4)CC2)cc1	13.1	0.5	91.2*	-0.7	-5.5	6.1	-4.4
C[C@@H](NC(=O)C[C@@H]1C=C[C@H](NS(=O)(=O)c2cccc(F)c2)[C@@H](CO)O1)c1ccccc1	.	.	-7.1	-11.9	.	.	.
O=C(N/N=C/c1c(O)n(-c2ccccc2Cl)c(=O)c2ccccc12)c1cccnc1	2.4	7.5	.	0.7	.	.	.
COc1ccc(NC(=O)c2ccc(Cl)nc2)cc1S(=O)(=O)N1CCOCC1	3.8	-3.2	58.9*	-0.1	-9.0	-13.5	-4.2
Cc1ccccc1-n1c(SCC(=O)N(C)C2CCS(=O)(=O)C2)nc2ccccc2c1=O (configuration not stated)	-11.5	-2.9	59.7*	-0.3	-3.1	17.9	-0.2
SMILES	Yp Topo-I inh	FadD28 binding	BioA inh-1	TcdB inh	BioA inh-2	HepG2 tox 2	NIH3T3 tox 5
O=C(Nc1cccc(F)c1)C1CCCN(c2cnccn2)C1 (configuration not stated)	-2.3	0.4	53.3*	-0.1	-5.8	-9.0	8.1
COc1ccc(Cn2c(O)c(C=Nc3ccccc3C(=O)O)c3ccccc3c2=O)cc1	0.3	?	8.0	0.4	.	.	.
CNC(=O)C[C@H]1CC[C@@H]2[C@H](COC[C@@H](O)CN2C(=O)Nc2cccc(OC)c2)O1	.	.	76.8*	-0.1	4.9	i	-6.4
O=C(O)CSc1ncnc2scc(-c3ccc(Br)cc3)c12	-3.8	-0.6	44.9*	2.3	-6.0	19.2	-3.1
CCCNC(=O)N1[C@H](C#N)[C@H](c2ccc(C3=CCCCC3)cc2)[C@H]1CO	.	.	0.3	1.4	.	.	.
CC(C)NC(=O)N(C)C[C@H]1Oc2ccc(NC(=O)C3CCCCC3)cc2C(=O)N([C@@H](C)CO)C[C@H]1C	.	.	-1.0	0.5	.	.	.
CC(C)(C)[S@@](=O)N1Cc2cc(C(=O)NCc3ccccc3F)nc(-c3cccc(-c4cccnc4)c3)c2[C@H]1CCO	.	.	7.8	0.8	.	.	.
COc1cc(C(=O)NCCNC(=O)c2cc(OC)c(C)c(OC)c2)cc(OC)c1C	3.9	-2.8	6.5	0.9	.	.	.
CCc1ccc(S(=O)(=O)Nc2ccc(O)c3c(=O)cc(-c4ccccc4Cl)oc23)cc1	7.4	-4.4	-1.9	1.0	.	.	.
COc1ccc(C(C)NC(=O)Nc2ccc(C(C)=O)cc2)cc1OC (configuration not stated)	-6.7	-0.8	43.0*	2.2	-4.3	7.5	5.0
O=C(COc1cccc(C(F)(F)F)c1)N1CCN(c2ccccc2O)CC1	7.3	-3.1	.	2.2	.	.	.
COc1cccc(CN(C(=O)Cc2c[nH]c3ccccc23)C(C(=O)NC2CCCCC2)c2ccc(C)o2)c1 (configuration not stated)	-3.0	-1.1	.	2.5	.	.	.
O=C(c1ccc(S(=O)(=O)Nc2ccccc2F)cc1)N1CCN(c2ccccc2O)CC1	-5.7	-1.5	66.6*	-1.4	-6.3	15.9	-5.4
CCc1c(C)nc2ncnn2c1Nc1ccc(C#N)c(Cl)c1	-6.2	0.3	40.4*	.	-5.6	-7.2	-6.6
CCc1nc2ccc(C(=O)NCCCn3ccnc3)cn2c1N(C)Cc1ccc(OC)cc1	1.5	-2.3	2.7	0.6	.	.	.
